KB-3-1 tox: qHTS assay for MDR1-selective chemotherapeutics: Primary screen using the parental adenocarcinoma cell KB-3-1. KB-3-1 viability, CellTiter-Glo ATP luminescence, 72 h. AID 1347075, 2019. Potency, µM (series often up to 46.1 µM), hits mostly cytotoxic. actives 1.4% (n = 400,000); note: nearly all actives have a fitted effect of over 60% in size
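Using CellTiter-Glo luminescence, growth of non-resistant KB-3-1 adenocarcinoma cells is assessed 72 h after pin-tool compound addition at 37 °C. Normalized responses across the concentration series yield fitted curves.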
TDP1 cell noCPT: qHTS for Inhibitors of human tyrosyl-DNA phosphodiesterase 1 (TDP1): qHTS in cells in absence of CPT; actives 15% (n = 420,000); Potency, µM (titrated, usually from 46.2 µM), hits mostly inhibitors; AID 686978, 2013; DT40 Tdp1-/- hTDP1 cells, no CPT, ATP luminescence, 48 h; note: nearly all actives have a fitted effect of over 55% in size
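Compound effects on proliferation are scored in DT40 Tdp1-/-;hTDP1 cells in the absence of CPT. ATP levels (CellTiter-Glo luminescence) are recorded after a ≥48 hr, 37 °C incubation.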
TDP1 cell CPT: qHTS for Inhibitors of human tyrosyl-DNA phosphodiesterase 1 (TDP1): qHTS in cells in presence of CPT; chicken DT40 Tdp1-/-;hTDP1 cells + 20 nM CPT, ATP luminescence, 48 h; Potency, µM (series often up to 46.2 µM), hits mostly inhibitors; actives 12% (n = 420,000); note: nearly all actives have a fitted effect of over 55% in size
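Chicken DT40 Tdp1-/- cells stably complemented with human TDP1 were seeded at 400 cells/well in medium containing 20 nM camptothecin, exposed to pin-transferred compounds, and grown at 37 °C for at least 48 hr. Viability was read as ATP luminescence.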
KB-V1 MDR tox: qHTS assay for MDR1-selective chemotherapeutics: Primary screen using the drug-selected MDR subline cells KB-V1 | actives 3.4% (n = 400,000) | KB-V1 MDR cells viability, CellTiter-Glo, 72 h | Potency, µM (series often up to 46.1 µM), hits mostly cytotoxic; note: nearly all actives have a fitted effect of over 60% in size
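Readout: CellTiter-Glo luminescence, 10 min after addition. Cells: KB-V1 MDR subline, 72 h at 37 degrees C with compound. Analysis: corrected, normalized data fitted to concentration-effect curves.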
HT1080 IDH1KD tx: qHTS for induction of synthetic lethality in tumor cells producing 2HG: qHTS for the HT-1080-IDH1KD cell line; HT-1080 IDH1 knockdown viability, ATP luminescence, 48 h; AID 686971, 2013; Potency, µM (series often up to 46.1 µM), actives largely listed as cytotoxic; actives 2% (n = 360,000)
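Luminescent ATP read-out (CellTiter-Glo, 10 min at room temperature) after 48 h compound exposure at 37 °C gave viability of IDH1-knockdown HT-1080 cells. Activity was normalised to DMSO and cell-free wells, then fitted as concentration-response curves.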
HT1080-NT tox: qHTS for induction of synthetic lethality in tumor cells producing 2HG: qHTS for the HT-1080-NT fibrosarcoma cell line; HT-1080-NT fibrosarcoma viability, CellTiter-Glo ATP luminescence, 48 h; Potency, µM (highest dose often 46.1 µM), hits mostly cytotoxic; actives 1.6% (n = 360,000); AID 686970, 2013;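 note: NT is the 2HG producing partner of a matched IDH1 knockdown line; nearly all actives have a fitted effect of over 55% in size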
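HT-1080-NT fibrosarcoma cells (2HG-overproducing), 750 cells/well in RPMI with 5% FBS, dosed after 2 h and incubated 48 h at 37C. CellTiter-Glo luminescence normalized to DMSO and no-cell wells; concentration-response curves fitted and classed.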
Numbers stand for hits; i = inactive; ? = inconclusive; nt = not tested or not shown. In the library only some 19% were active in any assay of this set; here they are far more common. Calls come from the whole dose curve; as a rule, active = well fitted curve in the direction sought with a large enough effect; inconclusive = small, poorly fitted or top-dose-only effect, or another doubt; inactive = no such curve, though single readings can be large; an effect the other way counts as inactive or inconclusive.

SMILES | KB-3-1 tox | TDP1 cell noCPT | TDP1 cell CPT | KB-V1 MDR tox | HT1080 IDH1KD tx | HT1080-NT tox
O=S1(=O)N[C@@H](Cc2ccccc2)COc2cc(N3CCN(Cc4ccccc4F)CC3)ccc21 | i | 21µM | i | i | i | i
C[C@H](O)[C@@H]1CN2CCc3c([nH]c4ccccc34)[C@@H]2C[C@@H]1N(C)C(=O)c1ccco1 | ? | ? | ? | ? | ? | 26µM
C#CCn1cc(/C=N/Nc2nc3ccccc3[nH]2)c2ccccc21 | i | ? | ? | i | ? | 16.4µM
Cc1ccc(S(=O)(=O)NCc2ccc(C(=O)NCCN(Cc3ccccc3)C(C)C)cc2)cc1 | ? | 16.4µM | ? | i | ? | ?
COc1ccccc1CN1CCCCCC1 | i | 18µM | ? | i | i | i
COc1ccc(CN2CCN(Cc3c[nH]c4ccccc34)CC2CCO)c(F)c1 (stereo not drawn) | i | 8.2µM | 4.6µM | i | i | i
Cc1ccccc1NC(=O)Cn1c(O)c(N=NC(=O)c2ccccc2O)c2ccccc21 | i | 5.8µM | ? | ? | i | i
Nc1nnc(CSCc2ccc(F)cc2)s1 | i | i | i | i | i | i
O=C(CN1CCCCC1)NCC(=O)Nc1ccc(F)c(F)c1F | i | i | i | i | i | i
CC1=NNC(=O)/C1=C\c1cn(-c2ccccc2)nc1-c1ccc(Cl)cc1 | 25.9µM | 5.17µM | 5.17µM | 16.4µM | 5.8µM | 7.31µM
Cc1ccc(S(=O)(=O)Nc2ccccc2/C=N/c2nc3ccccc3n2C)cc1 | ? | ? | ? | i | 21µM | ?
O=C(NNc1ccc(F)cc1F)c1cccs1 | nt | i | i | nt | ? | i
COc1ccc(-n2nc(C)c3c(=O)c4c([nH]c32)CCCC4)cc1 | i | i | ? | i | i | i
Cc1cccc(-c2cnc3cccnn23)c1 | i | ? | ? | i | i | i
COc1cccc2c1Oc1nc(-c3ccccc3)nc(SCC(=O)N3CCCCC3)c1C2 | i | ? | ? | i | nt | nt
COc1ccc(N2CC(C(=O)N/N=C/c3cccs3)CC2=O)cc1 (stereo not drawn) | i | i | i | i | i | i
COc1ccccc1-n1cnnc1SCC(=O)NCC1CCCO1 (stereo not drawn) | i | i | i | i | i | i
CCOc1ccc(N(CC)S(=O)(=O)N2CCCC(C(=O)NCc3ccccc3Cl)C2)cc1 (stereo not drawn) | i | 20.6µM | 20.6µM | i | nt | nt
CCOC(=O)C1=C[C@@H](C2CCCC2)N(S(=O)(=O)c2ccc([N+](=O)[O-])cc2)[C@H]1c1ccccc1 | i | 11.6µM | 20.6µM | ? | ? | ?
COc1ccc(Cl)cc1NC(=O)Cn1nnc(C(=O)NCc2cccs2)c1N | 7.31µM | 1.16µM | 4.61µM | ? | nt | nt
O=C(NCCN1C(=O)S/C(=C\c2ccc(OC(F)F)cc2)C1=O)[C@@H]1CCCN1C(=O)c1cccs1 | i | ? | ? | ? | i | i
O=C(Nc1cc(Cl)cc(Cl)c1)c1cc(S(=O)(=O)NC2CCCC2)ccc1F | ? | 20.6µM | ? | ? | nt | nt
Cc1ccc(NC(=O)c2cc(S(=O)(=O)NCCc3ccccc3)ccc2F)cc1Cl | i | ? | ? | i | 16µM | 16µM
CCN(CC1COc2ccccc2O1)C(=O)CN1C(=O)NC(C)(c2ccccc2)C1=O (stereo not drawn) | i | i | i | i | i | i
O=C1c2cccc(-c3ccc(C(F)(F)F)cc3)c2C2CCCCN12 (stereo not drawn) | i | ? | ? | i | ? | i
SMILES | KB-3-1 tox | TDP1 cell noCPT | TDP1 cell CPT | KB-V1 MDR tox | HT1080 IDH1KD tx | HT1080-NT tox
COC(=O)c1sccc1NC(=O)c1csc(C)c1 | i | i | i | 16µM | ? | i
CCc1nc2ccc(C(=O)NCCc3ccccn3)cn2c1N(CC)CCOC | i | ? | ? | i | i | i
Cc1cn2c(=O)c(S(=O)(=O)Nc3ccc(N4CCOCC4)cc3)c(C)nc2s1 | i | ? | ? | i | nt | nt
O=C(N/N=C/c1ccccc1O)c1cc[n+]([O-])cc1 | i | 29µM | 15µM | i | ? | i
Cc1ccc(F)cc1NS(=O)(=O)c1ccc(Cl)s1 | i | ? | i | i | i | i
O=C(CN1CCCc2ccccc21)N/N=C/c1ccccc1O | ? | 4.11µM | i | 13µM | ? | i
CCOC(=O)/C(=N\Nc1ccccc1Cl)N1CCN(c2ccccc2OC)CC1 | i | ? | ? | i | i | i
O=C1C(=Cc2cccc(Cl)c2)Cc2ccccc21 | i | ? | ? | i | i | i
C=CC[C@@H]1/C=C(\C)C[C@H](C)C[C@H](OC)[C@H]2O[C@@](O)(C(=O)C(=O)N3CCCC[C@H]3C(=O)O[C@H](/C(C)=C/[C@@H]3CC[C@@H](O)[C@H](OC)C3)[C@H](C)[C@@H](O)CC1=O)[C@H](C)C[C@@H]2OC | nt | 2.99µM | 3.35µM | nt | nt | nt
CN(C(=O)Cn1nnc(-c2ccc(S(C)(=O)=O)cc2)n1)c1ccccc1 | i | i | i | i | nt | nt
CC(=O)Nc1ccc(S(=O)(=O)Nc2nc3ccccc3nc2-n2ccc(=NC(=O)c3ccc(F)cc3)cc2)cc1 | i | i | i | i | i | i
CCn1c(C(=O)N2CCCC(C(=O)NCCCc3ccccc3)C2)cc2sccc21 (stereo not drawn) | i | ? | 21µM | 23µM | i | i
COc1ccccc1NC(=O)C(CC(C)C)NC(=O)C1CCCCC1 (stereo not drawn) | i | ? | i | 4.1µM | i | i
CCc1ccc(CNC(=O)c2ccc(-c3nc(CSc4ccc(C)cc4)c(C)o3)cc2)cc1 | i | i | i | i | nt | nt
CN1C(=O)C(CC(=O)O)S/C1=N\N=C\c1ccc(O)cc1O (stereo not drawn) | i | i | i | i | i | i
CCc1nc2ccc(C)cc2c(C(=O)Oc2cccc3cccnc23)c1C | i | 23µM | ? | i | i | i
CC(OC(=O)C1CCCCC1)c1nc2ccccc2[nH]1 (stereo not drawn) | i | i | i | 20.6µM | i | i
CCOc1ccc(CCN2C(=S)N([C@@H](CC(C)C)CN3CCCC3CN3C(=S)NC[C@@H]3Cc3ccc(O)cc3)C[C@@H]2Cc2ccc(O)cc2)cc1 (stereo partly drawn) | ? | 6.51µM | 6.51µM | ? | ? | ?
Cc1ccc(CSc2cn(CC(=O)N3CCCC3)c3ccccc23)cc1 | nt | 16µM | 16µM | nt | nt | nt
CCN(CC1COc2ccccc2O1)C(=O)CN1C(=O)NC(C)(c2ccc(C)cc2)C1=O (stereo not drawn) | i | 23µM | ? | ? | i | i

Screening data as filed in PubChem BioAssay.
